Rows were chosen to be rich in hits. Some 7.3% of all compounds tested hit in one or more screens of this group.
Rab9 promoter act = activates the Rab9 promoter | Huh7 Rab9 promoter-luciferase reporter, luminescence, 24 h | Potency, µM (doses to about 9.22 µM), without a hit: at the top dose activation, negative = inhibition, usual class: activators | 320,000 tested, 2.8% active; also: % of control where 0% means no effect; nearly all actives have a fitted effect of over 60% in size
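Using Huh7 cells stably transfected with Rab9 promoter–luciferase, compounds were incubated 24 h at 37 °C, 5% CO2; luciferase luminescence was read 10 min after reagent addition.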
SMN2 splice up = SMN2 splice variant enhancement. HEK293 SMN2-luciferase splicing reporter, luminescence, 30-36 h. Potency, µM (series often up to 46.1 µM), without a hit: top-dose activity change, positive = activation, most hits filed as activators. 210,000 tested, 2.8% active. AID 1458; also: % of control where 0% means no effect; nearly all actives have a fitted effect of over 55% in size
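HEK293 cells carry an SMN2 […]–luciferase reporter in which exon 7 inclusion puts luciferase in frame. Cells were plated 10-12 h before compound addition, then incubated 30-36 h at 37C. ONE-Glo luminescence was read; sodium butyrate at 4.5 mM final served as control.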
NPC1 promoter act = NPC1 promoter activation. AID 485313. Huh7 NPC1 promoter luciferase reporter, 24 h. Potency, µM (doses to about 9.22 µM), for inactives: top-dose activation, usual class: activators. 320,000 tested, 2.4% active; also: % of control where 0% means no effect; nearly all actives have a fitted effect of over 60% in size
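Luminescence read-out of NPC1 promoter-driven luciferase in stably transfected Huh7 cells; compounds delivered in DMSO and left 24 h at 37C, 5% CO2, qHTS titration format.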
uPA generation = inhibitors of cell surface uPA generation. cell surface uPA generation assay, qHTS. Potency, µM (titrated, usually from 38.3 µM), for inactives: top-dose activity change, negative = inhibition, most hits filed as inhibitors. 330,000 tested, 0.31% active; active = well fitted inhibition curve with a large enough effect; inconclusive = small, poorly fitted or top-dose-only effect; inactive = no such curve, though single readings can be large or run the other way; tested in mouse RAW 264.7 cells; also: % is scaled to controls: 0 for no effect and ±100 for the full control effect; nearly all actives have a fitted effect of over 55% in size
FLuc modulator = firefly luciferase modulation, counter-screen for miR-21 project; Potency, µM (series often up to 57.5 µM), for inactives: at the top dose activity change, negative = inhibition, hits mostly inhibitors; 360,000 tested, 6.9% active; purified FLuc, Km substrates, luminescence inhibition; P08659; AID 588342;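 also: plate controls were vehicle for no effect and reference inhibitor for full effect; nearly all actives have a fitted effect of over 55% in size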
Target sequence (P08659 whole entry, looked up): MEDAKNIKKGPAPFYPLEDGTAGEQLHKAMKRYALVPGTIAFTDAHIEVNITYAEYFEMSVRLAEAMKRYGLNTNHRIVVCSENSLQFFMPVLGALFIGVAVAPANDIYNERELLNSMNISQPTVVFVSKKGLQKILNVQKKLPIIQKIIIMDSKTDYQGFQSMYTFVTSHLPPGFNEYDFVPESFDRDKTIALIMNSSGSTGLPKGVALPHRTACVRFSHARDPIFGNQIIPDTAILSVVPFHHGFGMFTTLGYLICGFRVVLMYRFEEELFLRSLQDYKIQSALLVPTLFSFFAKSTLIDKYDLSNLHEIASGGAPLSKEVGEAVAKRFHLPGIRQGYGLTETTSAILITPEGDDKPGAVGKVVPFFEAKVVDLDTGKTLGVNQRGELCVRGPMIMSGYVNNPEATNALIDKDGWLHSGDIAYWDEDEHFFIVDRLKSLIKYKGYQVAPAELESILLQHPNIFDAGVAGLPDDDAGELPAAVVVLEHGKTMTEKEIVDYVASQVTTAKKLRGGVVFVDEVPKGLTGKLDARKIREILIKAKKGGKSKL
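Biochemical qHTS of compounds, final roughly 60 µM downward over six points, against 10 nM purified firefly luciferase using Km concentrations of substrates (10 uM D-luciferin, 10 uM ATP) in Tris acetate pH 7.5 buffer; luminescence output.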
ELG1 genotox = genotoxicity induction in ELG1-luciferase HEK293T cells | Potency, µM (doses to about 46 µM), for inactives: top-dose activity change, positive = activation, actives largely listed as activators | AID 504466 | HEK293T ELG1-luciferase reporter, luminescence, 16 h | 330,000 tested, 1.3% active; also: % of control where 0% means no effect; nearly all actives have a fitted effect of over 60% in size
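After overnight (16 hr) compound treatment at 37 °C, ELG1-luciferase HEK293T cells were lysed with ONE-Glo; luminescence quantified 30 min later at room temperature.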
Numbers without * were called inactive; [ ] = dose if it differs, or a comment. Unless noted, calls follow the shape of the dose curve; as a rule, active = well fitted curve in the direction sought with a large enough effect; inconclusive = small, poorly fitted or top-dose-only effect, or another doubt; inactive = no such curve, though single readings can be large; an effect the other way counts as inactive or inconclusive. Potency is read from the fitted curve at half-maximal effect.

Screening O=C(c1cccc(Cl)c1)N1CCN(c2ccc(N3CCOCC3)nn2)CC1 returned Rab9 promoter act -1.5%, NPC1 promoter act -3.4%, uPA generation -12.5%, FLuc modulator 2.7% and ELG1 genotox 2.7%.
`O=C(CSc1nnc(-c2ccco2)o1)c1ccccc1Cl` gave Rab9 promoter act inconclusive, SMN2 splice up 21.9%, NPC1 promoter act 16.8%, uPA generation -3.8%, FLuc modulator 26.9µM* and ELG1 genotox 15.0%.
COc1ccccc1NC(=O)Nc1cc(NC(=O)Nc2ccccc2OC)c(C)nc1C was read as Rab9 promoter act -7.3%, SMN2 splice up 31.3%, NPC1 promoter act -5.7%, uPA generation -0.2%, FLuc modulator -1.1% and ELG1 genotox inconclusive.
For CC1CCN(C(=S)NCCc2ccccc2)CC1 the results were Rab9 promoter act 2µM*, SMN2 splice up -1.8%, NPC1 promoter act 3.55µM*, FLuc modulator 10.7µM* and ELG1 genotox 7.31µM*.
Screening CCOc1ccc(-n2c(=O)c3c(C)c(C)sc3n(CC(=O)N3CCC(C)CC3)c2=O)cc1 returned SMN2 splice up -8.7% and FLuc modulator 1.8%.
`Cn1nnnc1SCc1ccc(CSc2nnnn2C)cc1` gave Rab9 promoter act -2.5%, SMN2 splice up -15.4%, NPC1 promoter act -2.7%, uPA generation 4.8%, FLuc modulator 1.7% and ELG1 genotox -2.2%.
For Cc1cccc(-c2nc(C#N)c(NCC3CCCO3)o2)c1 (stereo not given) the results were Rab9 promoter act 2.51µM*, NPC1 promoter act 2.82µM*, uPA generation -1.4%, FLuc modulator 12µM* and ELG1 genotox inconclusive.
Screening O=C(/C=C/c1ccccc1)NCCC1=CCCCC1 returned Rab9 promoter act 2.82µM*, SMN2 splice up 11.2µM*, NPC1 promoter act inconclusive, uPA generation 1.6%, FLuc modulator 9.53µM* and ELG1 genotox inconclusive.
`COc1ccc2c(c1)sc1ncc(C(=O)NCc3cccc(Cl)c3)c(=O)n12` gave SMN2 splice up -0.4% and FLuc modulator -2.3%.
`COc1cc(/C=N/NC(=O)COc2cc(C)cc(C)c2)ccc1OS(=O)(=O)c1ccc(C)cc1` gave Rab9 promoter act -8.5%, SMN2 splice up -59.6%, NPC1 promoter act -9.8%, uPA generation -7.0%, FLuc modulator 1.8% and ELG1 genotox -5.9%.
`CNc1nc(N2CCc3ccccc32)ncc1F` gave Rab9 promoter act 2.24µM*, SMN2 splice up inconclusive, NPC1 promoter act 2.51µM*, uPA generation -21.2%, FLuc modulator 5.36µM* and ELG1 genotox inconclusive.
`O=C(c1ccc(Br)cc1)N(Cc1ccco1)c1ccccn1` gave FLuc modulator -13.7%.
Screening COC(=O)c1ccc(Cn2cc(Cl)cn2)o1 returned Rab9 promoter act -0.6%, NPC1 promoter act -6.2%, uPA generation -2.9%, FLuc modulator 0.6% and ELG1 genotox 1.0%.
O=C(O)CCC(=O)c1ccc(-c2ccccc2)cc1 was read as Rab9 promoter act inconclusive, SMN2 splice up 29.3%, NPC1 promoter act 24.9%, uPA generation 23.6%, FLuc modulator 8.49µM* and ELG1 genotox 8.8%.
For COc1ccc(C2C(C(=O)c3cccs3)=C(O)C(=O)N2Cc2cccnc2)cc1OC (stereo not given) the results were Rab9 promoter act inconclusive, NPC1 promoter act inconclusive, uPA generation 1.3%, FLuc modulator 19µM* and ELG1 genotox inconclusive.
O=C(CCCn1c(=O)c2cccn2c2cccnc21)NCc1ccccc1Br was read as FLuc modulator -6.3%.
`CCc1nc(C)cn1S(=O)(=O)c1ccc(Br)cc1` gave Rab9 promoter act -2.2%, NPC1 promoter act -2.9%, uPA generation inconclusive, FLuc modulator -0.7% and ELG1 genotox 2.6%.
O=C(CN1C(=O)S/C(=C\c2cccs2)C1=O)Nc1ccc(C(=O)O)c(O)c1 was read as Rab9 promoter act 8.3%, NPC1 promoter act 1.3%, uPA generation -3.8%, FLuc modulator 23.9µM* and ELG1 genotox -1.3%.
For COc1ccc(S(=O)(=O)CCC(=O)NCCc2ccc(C)cc2)cc1 the results were Rab9 promoter act -2.8%, SMN2 splice up 4.6%, NPC1 promoter act -1.2%, uPA generation -3.4%, FLuc modulator 1.6% and ELG1 genotox 1.3%.
Screening CC(C)(C)C(=O)[C@H]1[C@H](c2ccccc2)[C@@]2(N=C(c3ccccc3)OC2=O)C2c3ccccc3C=NN21 (stereo not given in full) returned Rab9 promoter act -1.1%, SMN2 splice up 13.1%, NPC1 promoter act 0.0%, uPA generation -2.4%, FLuc modulator 15.1µM* and ELG1 genotox 2.9%.
Screening CCN(c1cccc(C)c1)S(=O)(=O)c1nnc(NC(=O)C2CCCCC2)s1 returned FLuc modulator 15.1µM*.
O=C(COc1ccccc1F)Nc1ccc2c(c1)OCCO2 was read as Rab9 promoter act 3.16µM*, NPC1 promoter act 1.78µM*, uPA generation 1.1%, FLuc modulator 6.75µM* and ELG1 genotox 10.3µM*.
Screening COc1ccc2nc(NC(=O)c3sc4nc(C)cc(C)c4c3N)sc2c1 returned Rab9 promoter act inconclusive, NPC1 promoter act inconclusive, uPA generation inconclusive, FLuc modulator 0.12µM* and ELG1 genotox inconclusive.
`O=C1C2=C(Nc3cc([N+](=O)[O-])ccc3N2)O[C@@H]1c1ccc([C@H]2OC3=C(Nc4ccc([N+](=O)[O-])cc4N3)C2=O)cc1` gave SMN2 splice up 9.6%[9.22 µM].
CC(=O)Oc1ccc(C(=O)Nc2ccccc2C(=O)Nc2ccc(C(=O)O)cc2)cc1 was read as Rab9 promoter act 0.7%, NPC1 promoter act 4.1%, uPA generation -12.4%, FLuc modulator 2.39µM* and ELG1 genotox -0.6%.
COc1ccc(C(=O)NNC(=O)c2ccncc2)cc1 was read as Rab9 promoter act 3.2%, SMN2 splice up -10.4%, NPC1 promoter act 0.2%, uPA generation 6.4%, FLuc modulator -4.7% and ELG1 genotox 1.0%.
CC(C)(C)c1ccc(CN(Cc2ccco2)c2cnc(S(C)(=O)=O)nc2C(=O)Nc2ccc(F)cc2)cc1 was read as FLuc modulator -0.1%.
For CCCc1ccc(OCc2nc(-c3ccc(NC(=O)c4ccco4)cc3)no2)cc1 the results were Rab9 promoter act inconclusive, SMN2 splice up 21.0%, NPC1 promoter act 2.51µM*, uPA generation -4.6%, FLuc modulator 13.5µM* and ELG1 genotox 16.4µM*.
O=C(COC(=O)c1cccc(O)c1)Nc1nnc(-c2ccccc2)o1 was read as Rab9 promoter act -2.0%, NPC1 promoter act 0.0%, uPA generation -0.5%, FLuc modulator -19.0% and ELG1 genotox 2.5%.
For CCc1ccc(NC(=O)Cn2nnc(C(=O)NCc3ccc(C)cc3)c2N)cc1 the results were FLuc modulator -0.7%.

Source: PubChem (National Center for Advancing Translational Sciences (NCATS))
